Experimental data as given in PubChem BioAssay AID1159580 (chemical genetic matrix, 2015).
In all, about 5,500 compounds went through this assay and about 2,000 (36%) were called active. Another 18% or so got no clear call; they are omitted. The list shows a part of the results. Unmarked numbers belong to inactive results. Rule as the data show it: active = normalized growth mostly below about 0.91 (no sharp cut-off); inconclusive = no clear call, values can overlap the other calls; inactive = mostly above about 0.92.

Assay: chemical genetic growth profiling, strain panel (AID 1159580);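 also: tested at 20 µM; growth read once vehicle control cultures reached saturation at 30 °C; 1 = growth at the plate median or of vehicle wells; lower values mean less growth of the strain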
Details: growth OD

Compound: CC(=O)Oc1ccc2c(c1)CCC1C2CC[C@@]2(C)C1CC[C@@H]2OC(C)=O (stereo not given in full)
- normalized growth (S. cerevisiae deletion strains, locus YJR075W, strain HOC1, stronger effect = lower value): 0.957
- normalized growth (S. cerevisiae deletion strains, locus YKL009W, strain mrt4, stronger effect = lower value): 0.956
- normalized growth (S. cerevisiae deletion strains, locus YKL068W, stronger effect = lower value): 0.971
- normalized growth (S. cerevisiae deletion strains, locus YKL085W, strain MDH1 (second series), stronger effect = lower value): 0.959
- normalized growth (S. cerevisiae deletion strains, locus YKL085W, strain MDH1, stronger effect = lower value): 0.959
- normalized growth (S. cerevisiae deletion strains, locus YKL160W, strain elf1, stronger effect = lower value): 1
- normalized growth (S. cerevisiae deletion strains, locus YKL190W, strain CNB1, stronger effect = lower value): 0.961
- normalized growth (S. cerevisiae deletion strains, locus YKR001C, strain vps1, stronger effect = lower value): 0.98
- normalized growth (S. cerevisiae deletion strains, locus YKR026C, strain gcn3, stronger effect = lower value): 0.973
- normalized growth (S. cerevisiae deletion strains, locus YKR091W, strain srl3, stronger effect = lower value): 0.99
- normalized growth (S. cerevisiae deletion strains, locus YLL001W, strain dnm1, stronger effect = lower value): 0.96
- normalized growth (S. cerevisiae deletion strains, locus YLL026W, stronger effect = lower value): 0.991
- normalized growth (S. cerevisiae deletion strains, locus YLL041C, strain sdh2, stronger effect = lower value): 0.996
- normalized growth (S. cerevisiae deletion strains, locus YLR027C, strain aat2, stronger effect = lower value): 0.997
- normalized growth (S. cerevisiae deletion strains, locus YLR039C, strain RIC1, stronger effect = lower value): 0.838
- normalized growth (S. cerevisiae deletion strains, locus YLR058C, strain SHM2, stronger effect = lower value): 0.968
- normalized growth (S. cerevisiae deletion strains, locus YLR102C, strain apc9, stronger effect = lower value): 0.968
- normalized growth (S. cerevisiae deletion strains, locus YLR113W, strain HOG1, stronger effect = lower value): 0.911
- normalized growth (S. cerevisiae deletion strains, locus YLR221C, strain rsa3, stronger effect = lower value): 0.958
- normalized growth (S. cerevisiae deletion strains, locus YLR258W, strain gsy2, stronger effect = lower value): 0.991
- normalized growth (S. cerevisiae deletion strains, locus YLR262C, strain YPT6 (second series), stronger effect = lower value): 0.663 (active)
- normalized growth (S. cerevisiae deletion strains, locus YLR262C, strain YPT6, stronger effect = lower value): 0.729
- normalized growth (S. cerevisiae deletion strains, locus YLR268W, strain sec22, stronger effect = lower value): 0.986
- normalized growth (S. cerevisiae deletion strains, locus YLR320W, strain mms22, stronger effect = lower value): 0.908
- normalized growth (S. cerevisiae deletion strains, locus YLR330W, strain CHS5, stronger effect = lower value): 0.981
- normalized growth (S. cerevisiae deletion strains, locus YLR342W, strain FKS1 (second series), stronger effect = lower value): 1.03
- normalized growth (S. cerevisiae deletion strains, locus YLR342W, strain FKS1, stronger effect = lower value): 0.969
- normalized growth (S. cerevisiae deletion strains, locus YLR357W, strain rsc2, stronger effect = lower value): 1
- normalized growth (S. cerevisiae deletion strains, locus YLR370C, strain arc18, stronger effect = lower value): 0.977
- normalized growth (S. cerevisiae deletion strains, locus YLR371W, strain rom2, stronger effect = lower value): 0.981
- normalized growth (S. cerevisiae deletion strains, locus YLR384C, strain iki3, stronger effect = lower value): 0.985
- normalized growth (S. cerevisiae deletion strains, locus YLR418C, strain cdc73, stronger effect = lower value): 0.963
- normalized growth (S. cerevisiae deletion strains, locus YML016C, strain PPZ1, stronger effect = lower value): 0.974
- normalized growth (S. cerevisiae deletion strains, locus YML032C, strain rad52, stronger effect = lower value): 0.974
- normalized growth (S. cerevisiae deletion strains, locus YML120C, strain ndi1, stronger effect = lower value): 0.97
- normalized growth (S. cerevisiae deletion strains, locus YML124C, strain tub3, stronger effect = lower value): 0.965
- normalized growth (S. cerevisiae deletion strains, locus YMR058W, strain fet3, stronger effect = lower value): 1
- normalized growth (S. cerevisiae deletion strains, locus YMR078C, strain ctf18, stronger effect = lower value): 0.964
- normalized growth (S. cerevisiae deletion strains, locus YMR125W, strain sto1, stronger effect = lower value): 0.994
- normalized growth (S. cerevisiae deletion strains, locus YMR129W, stronger effect = lower value): 0.989
- normalized growth (S. cerevisiae deletion strains, locus YMR205C, strain PFK2, stronger effect = lower value): 0.947
- normalized growth (S. cerevisiae deletion strains, locus YMR223W, strain ubp8, stronger effect = lower value): 0.984
- normalized growth (S. cerevisiae deletion strains, locus YMR231W, strain pep5, stronger effect = lower value): 1.02
- normalized growth (S. cerevisiae deletion strains, locus YMR263W, strain SAP30, stronger effect = lower value): 0.967
- normalized growth (S. cerevisiae deletion strains, locus YMR307W, strain GAS1, stronger effect = lower value): 1.12
- normalized growth (S. cerevisiae deletion strains, locus YNL067W, strain RPL9B, stronger effect = lower value): 0.957
- normalized growth (S. cerevisiae deletion strains, locus YNL071W, strain lat1, stronger effect = lower value): 0.97
- normalized growth (S. cerevisiae deletion strains, locus YNL128W, strain TEP1, stronger effect = lower value): 0.986
- normalized growth (S. cerevisiae deletion strains, locus YNL183C, strain NPR1, stronger effect = lower value): 0.894
- normalized growth (S. cerevisiae deletion strains, locus YNL209W, strain ssb2, stronger effect = lower value): 1.02
- normalized growth (S. cerevisiae deletion strains, locus YNL233W, strain BNI4, stronger effect = lower value): 0.938
- normalized growth (S. cerevisiae deletion strains, locus YNL248C, strain rpa49, stronger effect = lower value): 0.986
- normalized growth (S. cerevisiae deletion strains, locus YNL250W, strain rad50, stronger effect = lower value): 0.972
- normalized growth (S. cerevisiae deletion strains, locus YNL271C, strain bni1, stronger effect = lower value): 0.996
- normalized growth (S. cerevisiae deletion strains, locus YNL298W, strain CLA4, stronger effect = lower value): 0.969
- normalized growth (S. cerevisiae deletion strains, locus YNL307C, strain MCK1, stronger effect = lower value): 0.958
- normalized growth (S. cerevisiae deletion strains, locus YNL322C, strain KRE1 (second series), stronger effect = lower value): 0.988
- normalized growth (S. cerevisiae deletion strains, locus YNR049C, strain mso1, stronger effect = lower value): 0.99
- normalized growth (S. cerevisiae deletion strains, locus YNR052C, strain pop2, stronger effect = lower value): 0.985
- normalized growth (S. cerevisiae deletion strains, locus YOL006C, strain TOP1, stronger effect = lower value): 0.796
- normalized growth (S. cerevisiae deletion strains, locus YOL012C, strain htz1): 1.06
- normalized growth (S. cerevisiae deletion strains, locus YOL147C, strain pex11, stronger effect = lower value): 0.969
- normalized growth (S. cerevisiae deletion strains, locus YOR001W, strain rrp6, stronger effect = lower value): 0.972
- normalized growth (S. cerevisiae deletion strains, locus YOR061W, strain CKA2, stronger effect = lower value): 0.937
- normalized growth (S. cerevisiae deletion strains, locus YOR069W, strain VPS5, stronger effect = lower value): 0.987
- normalized growth (S. cerevisiae deletion strains, locus YOR070C, strain gyp1, stronger effect = lower value): 1.01
- normalized growth (S. cerevisiae deletion strains, locus YOR080W, strain dia2, stronger effect = lower value): 1.02
- normalized growth (S. cerevisiae deletion strains, locus YOR083W, strain WHI5, stronger effect = lower value): 0.936
- normalized growth (S. cerevisiae deletion strains, locus YOR106W, strain vam3, stronger effect = lower value): 1.03
- normalized growth (S. cerevisiae deletion strains, locus YOR136W, strain idh2, stronger effect = lower value): 0.982
- normalized growth (S. cerevisiae deletion strains, locus YOR144C, strain elg1, stronger effect = lower value): 0.968
- normalized growth (S. cerevisiae deletion strains, locus YOR184W, strain ser1, stronger effect = lower value): 0.906
- normalized growth (S. cerevisiae deletion strains, locus YOR231W, strain MKK1, stronger effect = lower value): 0.923
- normalized growth (S. cerevisiae deletion strains, locus YOR265W, strain rbl2, stronger effect = lower value): 0.992
- normalized growth (S. cerevisiae deletion strains, locus YOR270C, strain vph1, stronger effect = lower value): 0.968
- normalized growth (S. cerevisiae deletion strains, locus YOR290C, strain snf2, stronger effect = lower value): 0.968
- normalized growth (S. cerevisiae deletion strains, locus YOR316C, strain cot1, stronger effect = lower value): 0.965
- normalized growth (S. cerevisiae deletion strains, locus YPL051W, strain arl3, stronger effect = lower value): 1.01
- normalized growth (S. cerevisiae deletion strains, locus YPL055C, strain LGE1, stronger effect = lower value): 0.838
- normalized growth (S. cerevisiae deletion strains, locus YPL078C, strain atp4, stronger effect = lower value): 1.04
- normalized growth (S. cerevisiae deletion strains, locus YPL106C, strain sse1, stronger effect = lower value): 1.03
- normalized growth (S. cerevisiae deletion strains, locus YPL240C, strain hsp82, stronger effect = lower value): 1
- normalized growth (S. cerevisiae deletion strains, locus YPL241C, strain CIN2, stronger effect = lower value): 0.972
- normalized growth (S. cerevisiae deletion strains, locus YPL256C, strain CLN2, stronger effect = lower value): 0.924
- normalized growth (S. cerevisiae deletion strains, locus YPR119W, strain clb2, stronger effect = lower value): 0.955
- normalized growth (S. cerevisiae deletion strains, locus YPR141C, strain kar3, stronger effect = lower value): 0.97
- normalized growth (S. cerevisiae deletion strains, locus YPR163C, strain tif3, stronger effect = lower value): 0.979
- normalized growth (S. cerevisiae deletion strains, locus YPR167C, strain met16, stronger effect = lower value): 0.975
- normalized growth (S. cerevisiae deletion strains, strain wtn01, stronger effect = lower value): 0.972
- normalized growth (S. cerevisiae strains, strain wild type, stronger effect = lower value): 0.958
